# TGFb SMAD3 inh – inhibitors of TGF-b signaling | 410,000 tested, 1.2% active | Potency, µM (highest dose often 46.1 µM), most hits filed as inhibitors | AID 588855 | HepG2 CAGA-GFP TGF-b/SMAD3 reporter, GFP fluorescence, 18 h; TGF-beta stimulated, 500 pg/mL final; further: nearly all actives have a fitted effect of over 65% in size
#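 GFP signal (ex488/em500-530) from TGF-beta-stimulated HEPG2 CAGA-GFP cells, 500 pg/mL final, 18 h at 37 degrees C in DMEM plus 1% FBS, normalized to unstimulated and DMSO-stimulated controls.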
# ATXN viability – viability counter-screen for ATXN expression inhibitors; S2 cells (HEK-293 line with an ATXN2-luciferase reporter) viability, CellTiter-Fluor protease fluorescence, 24 h; Potency, µM (series often up to 56.7 µM), actives largely listed as cytotoxic; 400,000 tested, 0.49% active; AID 651635; further: nearly all actives have a fitted effect of over 40% in size
# HepG2 viability – kills HepG2 cells in TGF-b inhibitor counter-screen; 410,000 tested, 0.76% active; HepG2 CAGA-GFP viability, ATP luminescence, 18 h; Potency, µM (series often up to 46.1 µM), most hits filed as cytotoxic
#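 HepG2 CAGA-GFP cells (1000/well, DMEM with 1% FBS) received compound, then TGF-beta at 500 pg/mL final, and were incubated 18 hours at 37 degrees C. Viability was read by CellTiter-Glo luminescence. Media-only wells were set as complete cell-killing and DMSO as no toxicity.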
# D3 antag – D3 dopamine receptor (human) antagonism; P35462; D3R cells, DiscoveRx beta-arrestin luminescence, antagonist mode; active compounds read low; max response, negative = inhibition, %; 360,000 tested, 2.5% active; in the data active means max response below about -50%; inconclusive means no clear call, values can overlap the other calls
# Target sequence (P35462 whole entry, looked up): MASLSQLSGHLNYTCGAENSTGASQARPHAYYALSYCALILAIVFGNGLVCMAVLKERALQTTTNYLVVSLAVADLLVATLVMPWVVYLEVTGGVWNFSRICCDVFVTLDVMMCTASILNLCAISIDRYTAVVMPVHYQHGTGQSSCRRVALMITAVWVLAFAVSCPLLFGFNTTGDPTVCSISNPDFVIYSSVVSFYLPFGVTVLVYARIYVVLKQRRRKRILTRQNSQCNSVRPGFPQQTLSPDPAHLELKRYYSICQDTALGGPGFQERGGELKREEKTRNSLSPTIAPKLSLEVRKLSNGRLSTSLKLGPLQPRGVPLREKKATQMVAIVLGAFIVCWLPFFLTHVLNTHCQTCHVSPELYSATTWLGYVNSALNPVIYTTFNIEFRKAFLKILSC
#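 Cells expressing the human receptor were seeded at 1500 cells/well, incubated overnight at 37 degrees C in 5% CO2, then exposed to library compounds with dopamine controls for 90 minutes at 37 degrees C before luminescent detection.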
# DRD3 agonist – agonists of human D3 dopamine receptor. 410,000 tested, 0.58% active. D3R DiscoveRx beta-arrestin cells, luminescence, 90 min. P35462. max activation, %; in the data active means max activation above about 30%
#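 Cells at 1500/well, incubated overnight, then treated with pinned compounds (dopamine as control) for 90 min at 37 degrees C. DiscoveRx reagent added for 30 - 60 minutes at room temperature; luminescence read.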
# ATXN2 expr inh – inhibitors of ATXN2 expression; HEK-293 ATXN2-luciferase reporter, luminescence, 24 h; Potency, µM (titrated, usually from 57 µM), hits mostly inhibitors; 360,000 tested, 0.72% active; AID 1745845; further: nearly all actives have a fitted effect of over 55% in size
#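 ATXN2-luciferase reporter cells (luciferase flanked by upstream and downstream ATXN2 gene portions) were treated 24 h at 37 °C with compounds at up to 57 uM. SteadyGlo luminescence gave expression; GF-AFC fluorescence gave viability.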
# Numbers stand for hits; 0 = inactive; ? = inconclusive; - = no result shown; [ ] = dose if it differs, or a comment. The list is not random: actives were taken first. Their share in the collection is about 4.7%. Unless noted, the call rests on the fitted dose curve; in most records, active means well fitted curve in the direction sought with a large enough effect; inconclusive means small, poorly fitted or top-dose-only effect, or another doubt; inactive means no such curve, though single readings can be large; an effect the other way counts as inactive or inconclusive.
SMILES,TGFb SMAD3 inh,ATXN viability,HepG2 viability,D3 antag,DRD3 agonist,ATXN2 expr inh
Cc1cc(Cl)ccc1NC(=O)CN1CCC(C(O)(c2ccccc2)c2ccccc2)CC1,0,0,0,-62,0,0
Cn1c(=O)c2c(SCC(=O)NCc3ccco3)nc(-c3cccc(F)c3)nc2n(C)c1=O,0,0,0,-,0,0
COc1ccc(C(=O)N/N=C/c2cc(Br)ccc2O)cc1OC,0,0,0,0,0,1.4µM
CC[C@@]1(O)C(=O)OCc2c1cc1n(c2=O)Cc2c-1nc1ccccc1c2/C=N/OC(C)(C)C,-,0,-,-,-,0.0005µM
Cc1ccc(NC(=O)[C@H](NC(=O)[C@@H]2Cc3ccccc3CN2)c2ccccc2)cc1C,?,0,0,-101,0,-
CC(=O)N[C@@H](CC(=O)O)C(=O)N[C@@H](CCC(=O)O)C(=O)O,-,0,-,-,-,-
CC(NC(=O)c1cc(F)ccc1F)c1nnc2n1CCN(Cc1cccs1)CC2 (configuration not stated),-,0,-,-,-,-
O=[N+]([O-])c1ccc(Nc2nc(N/N=C/c3cccc(F)c3)nc(N3CCCC3)n2)cc1,0,?,0,0,0,0
CN(C(=O)CSc1nnc(-c2cccs2)o1)C1CCS(=O)(=O)C1 (configuration not stated),0,0,0,0,0,0
CCOc1ccccc1NC(=O)CN1CCC(C(=O)c2ccc(F)cc2)CC1,0,0,0,?,0,0
O=C(N/N=C/c1cc(Cl)cc([N+](=O)[O-])c1O)c1cccc(S(=O)(=O)N2CCOCC2)c1,0,0,0,-93,0,?
O=C1c2ccccc2-[n+]2ccc3c([nH]c4ccccc43)c21,-,-,-,-,-,2.7µM
CC1(Oc2ccccc2)CCN(Cc2ccc(-c3ccccn3)cc2)C1 (configuration not stated),0,0,0,-79,0,0
Nc1c(N(CCC2=CCCCC2)C(=O)COc2ccc(F)cc2Cl)c(=O)[nH]c(=O)n1Cc1ccccc1,3.2µM,-,3.5µM,-92,0,11µM
CCc1ccc(C(=O)c2cn(CC(=O)NCCc3ccc(OC)c(OC)c3)c3nc(C)ccc3c2=O)cc1,0,?,0,-,0,0
COc1ccc(NC(=O)Cn2nc(-c3ccccc3)c3cnc4ccc(C)cc4c32)cc1,0,0,0,-,0,0
CCOC(=O)CNS(=O)(=O)c1cc(-c2nn(C)c(=O)c3ccccc23)ccc1C,0,0,0,0,0,0
CCCN1CCC(=O)N(CCC#N)CC1,0,-,0,-,-,-
Cc1c(C(=O)N(C)Cc2nccs2)sc2ncnc(NCC3CCCO3)c12 (configuration not stated),-,0,-,-,-,-
Cc1ccc(C(=O)Nc2ccc(Br)cc2)cc1S(=O)(=O)NCc1ccccc1,16µM,?,0,-,0,?
CC(C)C(O)c1ccc2c(c1)CN(C(=O)c1ccccc1-n1cccn1)CCO2 (configuration not stated),-,0,-,-,-,-
Cc1cc(-c2ccc(S(=O)(=O)Nc3cccc(Cl)c3C)cc2)on1,?,-,0,-,0,-
CN(C)CCCN(C(=O)CCc1ccccc1)c1nc2c(F)cccc2s1,?,0,0,0,0,0
COc1ccc(-n2nc3c(N4CCCC(C(=O)NCc5cccc(F)c5)C4)nnc(C)c3c2C)cc1 (configuration not stated),?,-,0,-,0,?
Cc1cc(-c2ccc(N3CCOCC3)cc2)nc2ccccc12,0,0,0,0,0,0
SMILES,TGFb SMAD3 inh,ATXN viability,HepG2 viability,D3 antag,DRD3 agonist,ATXN2 expr inh
C=CCN(CC=C)C(=S)NC(=O)c1ccc(OC)cc1,0,0,0,-69,0,0
O=C(NC(Cc1c[nH]c2ccccc12)C(=O)Nc1ccc(OC(F)(F)F)cc1)c1cccs1 (configuration not stated),?,0,11µM,0,0,0[11.3 µM]
CC(=O)c1sc(NC(=O)CCCc2nc3ccccc3c(=O)[nH]2)nc1-c1ccccc1,20µM,0,11.2µM,0,0,-
O=C(OCCN1CCCCC1)c1c[nH]c2ccccc12,0,0,0,-56.9,0,0
CCOc1cc(S(=O)(=O)N2CCN(CC)CC2)ccc1Cl,0,0,0,0,0,0
NCCCC[C@H](N)C(=O)O,-,-,-,-,0,-
C[C@H](CO)N1C[C@H](C)[C@H](CN(C)C)Oc2ccc(NS(=O)(=O)c3ccc(F)cc3)cc2CC1=O,0,0,0,0,0,0
Nc1ccc[n+](CC(=O)c2ccc(F)cc2)c1,0,-,0,-,-,-
Cc1cc2c(Nc3ccccc3)ncnc2s1,0,0,0,-61,0,0
COc1ccc([N+](=O)[O-])cc1NC(=O)CC(c1ccccc1)c1ccccc1,0,-,0,0,0,0
Cc1c(Cl)cccc1NC(=O)Nc1nnc(N2CCCCCC2)s1,0,0,0,-,0,0
O=S(=O)(NCC(Nc1ccc(Cl)cc1)c1ccccc1)c1ccc(Cl)cc1 (configuration not stated),13µM,0,0,?,0,?
C=C(CC[C@]12OC(C(=O)O)C(O)(C(=O)O)C(C(=O)O)(O1)C(OC(=O)/C=C/[C@@H](C)C[C@@H](C)CC)C2O)[C@@H](OC(C)=O)[C@H](C)Cc1ccccc1 (some centres not stated),0,-,0,-,-,-
COc1ccc(CN2[C@@H](CC(=O)O)c3ccc(/C=C/C(=O)O)cc3S2(=O)=O)cc1,0,-,0,-,-,-
CCOc1ccccc1NC(=O)CSc1nccn1Cc1ccc(F)cc1,0,-,0,-,0,-
COc1cccc2c1C(=O)C=C(C)C2=O,?,-,0,0,0,?
CN(C)CCNc1ncnc2c1sc1nc(-c3ccccc3)c3c(c12)CCCC3,?,-,14µM,0,0,32µM
C=CCc1ccccc1OCC(=O)N/N=C/c1ccc(OC(C)=O)cc1OC(C)=O,0,0,0,0,0,22µM
Cc1cc(=O)n2[nH]c(NCc3ccc(F)cc3)nc2n1,0,0,0,-,0,0
Cc1cc(C)cc(OCC(=O)Nc2ccc(N3CCN(C(=O)c4ccco4)CC3)cc2)c1,?,0,0,0,37,0
CC(C)Oc1ccc(C(=O)CCN2CCOCC2)cc1,?,?,0,0,0,?
COc1ccc(N2CCN(Cc3cc4c(cc3O)CCC4)CC2)cc1,0,?,0,-87.3,0,0
Cc1cc(C(=O)CCl)c(C)n1Cc1ccco1,?,25.1µM,0,0,0,?
Cc1ccc(C(=O)N(Cc2cc3cc4c(cc3nc2N2CCOCC2)CCC4)CC2CCCO2)cc1 (configuration not stated),-,0,-,-,-,-

# Assay outcomes: PubChem BioAssay, National Center for Advancing Translational Sciences (NCATS)
